{"source": "paper PMC7862700", "about": "“An all-to-all approach to the identification of sequence-specific readers for epigenetic DNA modifications on cytosine”", "test_in_all_cases": "DAPPL (digital affinity profiling via proximity ligation, sequencing); 10 mM Tris-HCl pH 7.5, 50 mM NaCl, 1 mM DTT, 4% glycerol, room temperature, 30 min; GST-TFs on glutathione beads, 16-mer random dsDNA library, 0.1% formaldehyde crosslink after washing; high values mean tight binding", "settings_in_all_cases": "protein: recombinant; tags: N-terminal GST; dsDNA, one strand shown", "key": {"ELK1": {"target": "T1, ELK1 (Homo sapiens, UniProt P19419 1-428)", "T1 sequence": "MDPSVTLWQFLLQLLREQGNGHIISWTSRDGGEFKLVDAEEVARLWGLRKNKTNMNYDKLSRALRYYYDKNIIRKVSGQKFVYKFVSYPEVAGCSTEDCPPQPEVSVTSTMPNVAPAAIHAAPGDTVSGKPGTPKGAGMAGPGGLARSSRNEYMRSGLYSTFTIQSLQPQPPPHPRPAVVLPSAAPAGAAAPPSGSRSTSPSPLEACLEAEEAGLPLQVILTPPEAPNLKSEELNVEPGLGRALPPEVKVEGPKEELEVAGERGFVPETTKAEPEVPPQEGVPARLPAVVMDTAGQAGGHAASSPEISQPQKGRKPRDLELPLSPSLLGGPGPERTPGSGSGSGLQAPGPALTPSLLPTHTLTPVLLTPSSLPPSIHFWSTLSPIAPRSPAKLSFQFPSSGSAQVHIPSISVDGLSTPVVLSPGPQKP", "how_it_was_run": "(§1)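 A tag-only sample was pooled with DNA-barcoded human transcription factors that had been expressed in yeast as GST fusions and captured on glutathione beads. The pools were incubated for 30 min at room temperature with 200 nmole of a random double-stranded 16-mer DNA library in Tris/NaCl/DTT/glycerol buffer, then washed, crosslinked with 0.1% formaldehyde, proximity-ligated (BsaI/T4 ligase, 1 h, 37 °C), PCR-amplified and sequenced on an Illumina NextSeq500. Binding signal is each hexamer's read frequency for a factor divided by its frequency for the tag-only sample.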"}, "GABPA": {"target": "T2, GABPA (Homo sapiens, UniProt Q06546 1-454)", "T2 sequence": "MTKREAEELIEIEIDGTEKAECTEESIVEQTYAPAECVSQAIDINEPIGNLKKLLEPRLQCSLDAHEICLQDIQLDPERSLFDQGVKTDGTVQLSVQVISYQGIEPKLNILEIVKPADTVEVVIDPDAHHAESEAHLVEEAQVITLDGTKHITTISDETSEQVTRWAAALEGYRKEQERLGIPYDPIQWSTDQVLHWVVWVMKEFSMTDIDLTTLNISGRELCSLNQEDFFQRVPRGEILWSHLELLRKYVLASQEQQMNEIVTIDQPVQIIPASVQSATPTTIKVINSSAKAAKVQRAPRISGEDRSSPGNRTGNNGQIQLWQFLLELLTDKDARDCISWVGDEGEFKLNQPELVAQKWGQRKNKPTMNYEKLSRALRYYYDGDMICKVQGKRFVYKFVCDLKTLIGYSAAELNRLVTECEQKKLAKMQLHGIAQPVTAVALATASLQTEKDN", "how_it_was_run": "as §1"}, "ERG": {"target": "T3, ERG (Homo sapiens, UniProt P11308 1-479)", "T3 sequence": "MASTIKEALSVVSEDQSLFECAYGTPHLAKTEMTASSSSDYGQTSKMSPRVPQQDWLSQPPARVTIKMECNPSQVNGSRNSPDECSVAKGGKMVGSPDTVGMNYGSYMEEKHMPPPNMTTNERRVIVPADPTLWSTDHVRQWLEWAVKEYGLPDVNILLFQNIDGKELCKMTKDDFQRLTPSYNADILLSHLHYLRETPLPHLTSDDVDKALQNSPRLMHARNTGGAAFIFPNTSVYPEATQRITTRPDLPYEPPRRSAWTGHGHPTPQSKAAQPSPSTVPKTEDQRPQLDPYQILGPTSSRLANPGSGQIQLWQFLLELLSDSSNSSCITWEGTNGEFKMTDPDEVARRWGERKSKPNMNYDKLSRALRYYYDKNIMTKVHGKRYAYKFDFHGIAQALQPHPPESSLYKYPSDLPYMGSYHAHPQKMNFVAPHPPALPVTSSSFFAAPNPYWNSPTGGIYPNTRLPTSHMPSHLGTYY", "how_it_was_run": "as §1"}, "ELF1": {"target": "ELF1 (Homo sapiens, UniProt P32519 1-619)", "sequence (P32519 whole entry)": "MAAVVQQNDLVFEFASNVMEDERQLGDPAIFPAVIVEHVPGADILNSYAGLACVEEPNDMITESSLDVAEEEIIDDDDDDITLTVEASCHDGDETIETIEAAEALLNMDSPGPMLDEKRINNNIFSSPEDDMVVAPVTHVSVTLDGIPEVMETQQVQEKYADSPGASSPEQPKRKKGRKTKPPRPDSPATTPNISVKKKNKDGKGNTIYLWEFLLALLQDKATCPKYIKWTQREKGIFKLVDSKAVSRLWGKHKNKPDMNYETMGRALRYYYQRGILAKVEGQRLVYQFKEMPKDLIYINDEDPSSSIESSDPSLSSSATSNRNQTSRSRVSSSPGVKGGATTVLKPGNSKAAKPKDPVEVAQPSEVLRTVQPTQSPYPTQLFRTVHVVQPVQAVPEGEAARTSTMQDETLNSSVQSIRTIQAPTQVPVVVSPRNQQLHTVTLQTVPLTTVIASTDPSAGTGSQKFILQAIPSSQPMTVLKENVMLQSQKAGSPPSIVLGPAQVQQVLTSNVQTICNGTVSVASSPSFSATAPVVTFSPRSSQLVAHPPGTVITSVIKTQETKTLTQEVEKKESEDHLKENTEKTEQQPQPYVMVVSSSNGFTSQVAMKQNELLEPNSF", "how_it_was_run": "as §1"}, "EHF": {"target": "T4, EHF (Homo sapiens, UniProt Q9NZC4 1-300)", "T4 sequence": "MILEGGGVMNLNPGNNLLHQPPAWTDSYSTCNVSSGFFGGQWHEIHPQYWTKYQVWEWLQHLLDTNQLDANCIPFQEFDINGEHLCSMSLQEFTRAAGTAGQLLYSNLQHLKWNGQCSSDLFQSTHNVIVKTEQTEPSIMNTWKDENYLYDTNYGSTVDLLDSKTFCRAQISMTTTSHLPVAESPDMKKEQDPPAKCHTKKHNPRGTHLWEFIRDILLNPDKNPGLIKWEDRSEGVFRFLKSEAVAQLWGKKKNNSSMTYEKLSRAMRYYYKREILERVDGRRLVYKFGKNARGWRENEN", "how_it_was_run": "as §1"}, "SPIB": {"target": "SPIB (Homo sapiens, UniProt Q01892 1-262)", "sequence (Q01892 whole entry)": "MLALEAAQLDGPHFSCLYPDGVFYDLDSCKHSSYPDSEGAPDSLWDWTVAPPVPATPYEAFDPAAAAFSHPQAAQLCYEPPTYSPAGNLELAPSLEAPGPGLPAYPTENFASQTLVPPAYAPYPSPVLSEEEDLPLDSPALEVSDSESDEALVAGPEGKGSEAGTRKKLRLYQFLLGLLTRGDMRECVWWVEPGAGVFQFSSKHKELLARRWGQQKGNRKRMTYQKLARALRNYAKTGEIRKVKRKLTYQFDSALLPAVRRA", "how_it_was_run": "as §1"}, "FEV": {"target": "T5, FEV (Homo sapiens, UniProt Q99581 1-238)", "T5 sequence": "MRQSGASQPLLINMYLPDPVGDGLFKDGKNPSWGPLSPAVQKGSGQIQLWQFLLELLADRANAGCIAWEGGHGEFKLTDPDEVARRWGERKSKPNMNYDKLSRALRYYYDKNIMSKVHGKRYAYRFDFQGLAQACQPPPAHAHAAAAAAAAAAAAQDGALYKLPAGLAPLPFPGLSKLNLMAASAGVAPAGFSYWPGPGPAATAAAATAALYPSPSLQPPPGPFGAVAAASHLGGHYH", "how_it_was_run": "as §1"}, "ETV5": {"target": "ETV5 (Homo sapiens, UniProt P41161 1-510)", "sequence (P41161 whole entry)": "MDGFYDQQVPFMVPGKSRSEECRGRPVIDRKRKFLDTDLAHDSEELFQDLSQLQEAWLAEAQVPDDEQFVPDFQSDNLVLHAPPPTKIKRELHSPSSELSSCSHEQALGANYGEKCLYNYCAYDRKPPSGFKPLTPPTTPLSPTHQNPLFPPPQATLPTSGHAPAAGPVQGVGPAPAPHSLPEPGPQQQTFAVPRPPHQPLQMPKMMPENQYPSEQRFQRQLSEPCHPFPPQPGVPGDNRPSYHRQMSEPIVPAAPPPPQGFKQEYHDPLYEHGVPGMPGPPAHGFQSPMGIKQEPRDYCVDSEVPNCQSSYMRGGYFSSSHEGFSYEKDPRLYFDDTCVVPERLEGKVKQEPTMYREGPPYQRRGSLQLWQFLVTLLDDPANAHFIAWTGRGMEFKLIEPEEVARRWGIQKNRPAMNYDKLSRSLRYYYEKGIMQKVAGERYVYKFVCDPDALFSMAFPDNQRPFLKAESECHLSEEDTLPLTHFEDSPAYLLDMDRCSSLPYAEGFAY", "how_it_was_run": "as §1"}, "ELF4": {"target": "ELF4 (Homo sapiens, UniProt Q99607 1-663)", "sequence (Q99607 whole entry)": "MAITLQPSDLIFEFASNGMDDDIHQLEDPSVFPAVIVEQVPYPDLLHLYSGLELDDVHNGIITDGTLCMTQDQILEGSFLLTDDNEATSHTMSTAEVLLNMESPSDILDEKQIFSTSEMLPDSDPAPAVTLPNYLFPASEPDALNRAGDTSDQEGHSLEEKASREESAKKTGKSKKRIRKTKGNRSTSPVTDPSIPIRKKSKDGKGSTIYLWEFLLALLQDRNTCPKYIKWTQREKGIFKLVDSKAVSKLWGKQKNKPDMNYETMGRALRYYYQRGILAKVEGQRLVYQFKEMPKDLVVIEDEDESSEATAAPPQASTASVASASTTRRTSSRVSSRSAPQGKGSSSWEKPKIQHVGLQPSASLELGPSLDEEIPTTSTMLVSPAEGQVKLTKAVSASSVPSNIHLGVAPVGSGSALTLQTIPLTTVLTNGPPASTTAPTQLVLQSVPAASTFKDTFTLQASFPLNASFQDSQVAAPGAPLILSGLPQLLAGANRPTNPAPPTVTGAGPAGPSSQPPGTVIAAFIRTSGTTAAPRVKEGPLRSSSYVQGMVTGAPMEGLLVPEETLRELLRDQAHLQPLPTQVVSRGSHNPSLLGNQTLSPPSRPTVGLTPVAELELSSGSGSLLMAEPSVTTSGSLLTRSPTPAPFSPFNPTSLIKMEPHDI", "how_it_was_run": "as §1"}, "ELK4": {"target": "T6, ELK4 (Homo sapiens, UniProt P28324-2 1-405)", "T6 sequence": "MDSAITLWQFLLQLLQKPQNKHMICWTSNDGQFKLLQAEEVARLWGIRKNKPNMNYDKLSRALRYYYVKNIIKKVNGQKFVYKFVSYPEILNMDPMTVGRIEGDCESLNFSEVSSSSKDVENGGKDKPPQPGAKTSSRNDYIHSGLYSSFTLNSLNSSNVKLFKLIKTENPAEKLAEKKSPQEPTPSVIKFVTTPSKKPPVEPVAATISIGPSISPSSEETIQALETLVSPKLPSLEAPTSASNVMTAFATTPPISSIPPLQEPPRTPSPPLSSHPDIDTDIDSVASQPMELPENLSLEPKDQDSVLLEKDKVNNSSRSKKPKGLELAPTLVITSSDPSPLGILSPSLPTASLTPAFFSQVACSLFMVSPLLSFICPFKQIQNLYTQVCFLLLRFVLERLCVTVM", "how_it_was_run": "as §1"}, "ELF3": {"target": "T7, ELF3 (Homo sapiens, UniProt P78545 1-371)", "T7 sequence": "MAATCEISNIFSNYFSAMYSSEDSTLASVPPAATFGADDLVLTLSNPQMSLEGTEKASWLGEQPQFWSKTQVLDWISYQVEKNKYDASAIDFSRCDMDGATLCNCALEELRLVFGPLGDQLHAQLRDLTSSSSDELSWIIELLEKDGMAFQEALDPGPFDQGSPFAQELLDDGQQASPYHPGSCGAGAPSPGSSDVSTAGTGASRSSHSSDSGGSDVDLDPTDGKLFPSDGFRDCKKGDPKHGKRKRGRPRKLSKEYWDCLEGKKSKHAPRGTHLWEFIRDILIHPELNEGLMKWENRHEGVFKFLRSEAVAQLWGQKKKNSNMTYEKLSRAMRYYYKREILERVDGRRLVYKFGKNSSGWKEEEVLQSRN", "how_it_was_run": "as §1"}, "ETV1": {"target": "ETV1 (Homo sapiens, UniProt P50549 1-477)", "sequence (P50549 whole entry)": "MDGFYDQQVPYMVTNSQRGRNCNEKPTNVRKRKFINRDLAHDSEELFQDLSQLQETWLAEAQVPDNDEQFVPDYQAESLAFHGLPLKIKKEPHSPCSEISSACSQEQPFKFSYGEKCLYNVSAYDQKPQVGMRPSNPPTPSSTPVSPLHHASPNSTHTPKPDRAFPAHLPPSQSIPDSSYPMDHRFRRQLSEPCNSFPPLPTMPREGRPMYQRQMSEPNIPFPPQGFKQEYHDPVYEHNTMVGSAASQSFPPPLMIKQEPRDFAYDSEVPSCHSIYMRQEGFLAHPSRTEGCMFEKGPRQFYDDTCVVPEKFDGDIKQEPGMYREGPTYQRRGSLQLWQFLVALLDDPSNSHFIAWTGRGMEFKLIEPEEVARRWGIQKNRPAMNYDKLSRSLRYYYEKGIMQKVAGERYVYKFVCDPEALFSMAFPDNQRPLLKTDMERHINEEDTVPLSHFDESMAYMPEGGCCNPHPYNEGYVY", "how_it_was_run": "as §1"}, "ETV3L": {"target": "T8, ETV3L (Homo sapiens, UniProt Q6ZN32 1-361)", "T8 sequence": "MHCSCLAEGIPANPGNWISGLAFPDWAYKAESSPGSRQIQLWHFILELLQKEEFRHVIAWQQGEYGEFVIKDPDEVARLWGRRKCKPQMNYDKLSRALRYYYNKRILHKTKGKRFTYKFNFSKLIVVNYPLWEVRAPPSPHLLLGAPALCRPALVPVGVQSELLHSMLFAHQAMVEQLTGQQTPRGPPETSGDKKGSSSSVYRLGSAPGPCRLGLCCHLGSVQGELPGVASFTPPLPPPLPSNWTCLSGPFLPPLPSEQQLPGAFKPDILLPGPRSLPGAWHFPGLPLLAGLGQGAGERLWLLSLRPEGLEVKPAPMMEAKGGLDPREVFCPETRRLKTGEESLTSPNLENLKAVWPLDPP", "how_it_was_run": "as §1"}, "ETS2": {"target": "T9, ETS2 (Homo sapiens, UniProt P15036 1-469)", "T9 sequence": "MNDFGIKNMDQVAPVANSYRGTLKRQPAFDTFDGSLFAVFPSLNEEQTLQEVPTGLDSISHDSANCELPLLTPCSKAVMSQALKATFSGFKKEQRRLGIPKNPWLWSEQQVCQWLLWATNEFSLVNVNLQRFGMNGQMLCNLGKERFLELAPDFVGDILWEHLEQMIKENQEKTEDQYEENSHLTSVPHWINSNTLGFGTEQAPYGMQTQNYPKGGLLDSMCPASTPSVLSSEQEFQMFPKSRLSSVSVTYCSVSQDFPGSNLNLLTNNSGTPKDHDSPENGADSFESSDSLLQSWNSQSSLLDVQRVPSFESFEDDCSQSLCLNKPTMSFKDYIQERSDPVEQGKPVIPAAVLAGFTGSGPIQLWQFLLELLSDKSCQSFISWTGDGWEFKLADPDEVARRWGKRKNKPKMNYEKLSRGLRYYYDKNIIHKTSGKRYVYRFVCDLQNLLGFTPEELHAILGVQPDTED", "how_it_was_run": "as §1"}, "SPDEF": {"target": "T10, SPDEF (Homo sapiens, UniProt O95238 1-335)", "T10 sequence": "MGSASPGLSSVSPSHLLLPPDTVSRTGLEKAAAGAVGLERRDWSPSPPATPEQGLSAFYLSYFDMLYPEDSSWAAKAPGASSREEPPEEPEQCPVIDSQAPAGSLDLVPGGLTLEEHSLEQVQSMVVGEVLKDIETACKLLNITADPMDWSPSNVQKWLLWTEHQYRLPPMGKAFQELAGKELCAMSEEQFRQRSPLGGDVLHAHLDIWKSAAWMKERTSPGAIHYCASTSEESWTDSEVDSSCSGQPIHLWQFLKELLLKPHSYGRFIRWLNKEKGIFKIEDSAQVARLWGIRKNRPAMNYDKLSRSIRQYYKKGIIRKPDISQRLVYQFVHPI", "how_it_was_run": "as §1"}, "ETV7": {"target": "T11, ETV7 (Homo sapiens, UniProt Q9Y603 1-341)", "T11 sequence": "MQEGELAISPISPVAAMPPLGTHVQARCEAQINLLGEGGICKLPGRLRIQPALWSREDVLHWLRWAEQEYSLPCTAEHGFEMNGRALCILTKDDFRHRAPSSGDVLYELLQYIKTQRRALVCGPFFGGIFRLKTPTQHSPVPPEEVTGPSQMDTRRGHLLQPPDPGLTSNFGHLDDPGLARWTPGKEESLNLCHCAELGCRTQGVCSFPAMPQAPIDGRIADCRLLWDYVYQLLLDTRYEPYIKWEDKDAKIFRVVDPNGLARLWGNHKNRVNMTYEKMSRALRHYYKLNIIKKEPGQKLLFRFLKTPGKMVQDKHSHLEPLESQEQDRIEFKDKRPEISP", "how_it_was_run": "as §1"}, "ETV3": {"target": "T12, ETV3 (Homo sapiens, UniProt P41162-2 1-143)", "T12 sequence": "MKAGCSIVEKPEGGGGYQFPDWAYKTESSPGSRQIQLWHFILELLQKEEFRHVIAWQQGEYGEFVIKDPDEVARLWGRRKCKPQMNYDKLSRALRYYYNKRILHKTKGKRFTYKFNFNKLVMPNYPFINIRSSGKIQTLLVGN", "how_it_was_run": "as §1"}, "ETV6": {"target": "ETV6 (Homo sapiens, UniProt P41212 1-452)", "sequence (P41212 whole entry)": "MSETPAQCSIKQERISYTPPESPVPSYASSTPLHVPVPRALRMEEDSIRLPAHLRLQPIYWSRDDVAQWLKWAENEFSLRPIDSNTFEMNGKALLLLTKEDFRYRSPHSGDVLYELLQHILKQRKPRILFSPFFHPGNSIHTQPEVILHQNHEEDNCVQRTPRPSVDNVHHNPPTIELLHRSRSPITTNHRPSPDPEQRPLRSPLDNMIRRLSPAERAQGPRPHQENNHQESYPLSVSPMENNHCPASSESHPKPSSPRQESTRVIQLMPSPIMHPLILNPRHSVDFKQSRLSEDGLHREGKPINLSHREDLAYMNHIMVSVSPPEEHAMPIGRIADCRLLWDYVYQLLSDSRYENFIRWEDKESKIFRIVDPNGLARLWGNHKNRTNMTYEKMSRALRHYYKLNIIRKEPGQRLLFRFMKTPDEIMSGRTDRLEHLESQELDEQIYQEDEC", "how_it_was_run": "as §1"}}, "data": [{"sequence": "ACCGGC", "values": [{"measurement": "binding signal", "setting": "ELK1", "value": "1.08 fold enrichment (6-mer frequency, TF over GST control)"}, {"measurement": "binding signal", "setting": "GABPA", "value": "1.12 fold enrichment (6-mer frequency, TF over GST control)"}, {"measurement": "binding signal", "setting": "ERG", "value": "1.13 fold enrichment (6-mer frequency, TF over GST control)"}, {"measurement": "binding signal", "setting": "ELF1", "value": "1.19 fold enrichment (6-mer frequency, TF over GST control)"}, {"measurement": "binding signal", "setting": "EHF", "value": "1.12 fold enrichment (6-mer frequency, TF over GST control)"}, {"measurement": "binding signal", "setting": "SPIB", "value": "1.3 fold enrichment (6-mer frequency, TF over GST control)"}, {"measurement": "binding signal", "setting": "FEV", "value": "1.14 fold enrichment (6-mer frequency, TF over GST control)"}, {"measurement": "binding signal", "setting": "ETV5", "value": "1.1 fold enrichment (6-mer frequency, TF over GST control)"}, {"measurement": "binding signal", "setting": "ELF4", "value": "1.03 fold enrichment (6-mer frequency, TF over GST control)"}, {"measurement": "binding signal", "setting": "ELK4", "value": "1.1 fold enrichment (6-mer frequency, TF over GST control)"}, {"measurement": "binding signal", "setting": "ELF3", "value": "1.21 fold enrichment (6-mer frequency, TF over GST control)"}, {"measurement": "binding signal", "setting": "ETV1", "value": "1.23 fold enrichment (6-mer frequency, TF over GST control)"}, {"measurement": "binding signal", "setting": "ETV3L", "value": "1.21 fold enrichment (6-mer frequency, TF over GST control)"}, {"measurement": "binding signal", "setting": "ETS2", "value": "1.17 fold enrichment (6-mer frequency, TF over GST control)"}, {"measurement": "binding signal", "setting": "SPDEF", "value": "1.05 fold enrichment (6-mer frequency, TF over GST control)"}, {"measurement": "binding signal", "setting": "ETV7", "value": "1.06 fold enrichment (6-mer frequency, TF over GST control)"}, {"measurement": "binding signal", "setting": "ETV3", "value": "1.15 fold enrichment (6-mer frequency, TF over GST control)"}, {"measurement": "binding signal", "setting": "ETV6", "value": "1.31 fold enrichment (6-mer frequency, TF over GST control)"}]}]}
